Measurements taken from PubChem BioAssay (Tox21).
Results filed as inconclusive are left out. A call without a number means that no potency is given here. Values without a mark were called inactive. Active and inactive are the calls of the source. The call rests on the fitted dose curve; in most records, active means well fitted cell-killing curve with a large enough effect in the repeat runs; inconclusive means weak or mixed curves, or effect the other way; inactive means flat fitted curve, though single readings scatter.

experiment: qHTS assay to identify small molecule agonists of the constitutive androstane receptor (CAR) signaling pathway - cell viability counter screen (AID 1224836); conditions: HepG2-CYP2B6-hCAR viability, CellTiter-Fluor, 23 h, PK11195 added to every well; series mostly up to 92.4 µM; further: nearly all actives have a fitted effect of over 45% in size
Excerpt: U.S. Tox21 Program National Center for Advancing Translational Sciences [NCATS] NIH Chemical Genomics Center [NCGC] U.S. Environmental Protection Agency [EPA] National Institutes of Environmental Health Sciences [NIEHS] National Toxicology Program [NTP] U.S. Food and Drug Administration [FDA] Tox21 Assay Overview: The constitutive androstane receptor (CAR) is a nuclear receptor which regulates multiple drug metabolizing enzymes (DMEs) and transporters. Activating CAR will generally increase the transcription and subsequent translation of CYP2B6 and CYP3A4. These two DMEs represent about 50% of the drug metabolizing potential in the body. […] Recently, there have also been studies performed indicating CARs role in energy metabolism and cancer therapy. Therefore, inducing CARs activity could have a potential effect on diabetes and cancer. Identifying environmental toxins and compounds which modulate CAR, through the use of the Tox21 10K compound collection, will be an important step in determining the toxicity and potential therapeutic effects these factors will have on the human body. To differentiate true CAR agonists from cytotoxic substances, the assay is multiplexed with a cell viability assay.
Tox21 Assay Protocol Summary: A double-stable (hCAR and CYP2B6-2.2kb) transfected cell line, derived from human hepatoma (HepG2) cells, was utilized for the duration of the quantitative high-throughput screens. The HepG2-CYP2B6-hCAR cells were dispensed at 2500 cells/4 uL/well in 1536-well white solid bottom plates using a Multidrop Combi. After the assay plates were incubated at 37 C/5% CO2 for 4 hrs, 23 nL of compounds at 15 concentrations (from 5-48 columns) or positive control (from 1 to 4 columns) were transferred to the assay plates using a Pintool station. One uL of PK11195 (final concentration = 0.75 uM) was added, using a Flying Reagent Dispenser, inside each well. After a 23 hr incubation period at 37 C/5% CO2, 1 uL of CellTiter-Fluor reagent was added into each well of the assay plates using a Flying Reagent Dispenser. The fluorescence intensity in the plates was then measured using a ViewLux plate reader.
Potency means the concentration at half of the fitted maximal effect.

Structure (SMILES)	Potency	viability change, negative = cytotoxic
CC1CC(O)CC(C)(C)C1 (stereo not given)	inactive	–
CCOC(=O)C(C)Oc1ccc(Oc2nc3ccc(Cl)cc3o2)cc1 (stereo not given)	inactive	–
CCOC(=N)CC(=O)OCC	inactive	–
CCOC(=O)OCC	inactive	–
COCCOC	1.64 µM (active)	–
CO[C@@]12[C@H](COC(N)=O)C3=C(C(=O)C(C)=C(N)C3=O)N1C[C@@H]1N[C@@H]12	9.44 µM (active)	–
O=C(Nc1ccccc1)Nc1ccccc1	inactive	–
NC(=O)Nc1ccc(Cl)c(Cl)c1	inactive	–
Brc1cc(-c2ccc(Br)c(Br)c2Br)cc(Br)c1Br	inactive	–
COc1cc2[nH]c(=O)[nH]c(=O)c2cc1OC	inactive	–
Cc1nc2ccccc2s1	inactive	–
CCCCC(=O)O[C@]1(C(=O)CO)CC[C@H]2[C@@H]3CCC4=CC(=O)CC[C@]4(C)[C@H]3[C@@H](O)C[C@@]21C	inactive	–
C[Si](NC1CCCCC1)(NC1CCCCC1)NC1CCCCC1	inactive	–
CO[C@H]1O[C@H](CO)[C@@H](O)[C@H](O)[C@H]1O	inactive	–
CCC(C)=O	inactive	–
CCCCC1C(=O)N(c2ccccc2)N(c2ccc(O)cc2)C1=O (stereo not given)	inactive	–
CC(=O)OCC(=O)[C@@]12OC(C)(C)O[C@@H]1C[C@H]1[C@@H]3C[C@H](F)C4=CC(=O)C=C[C@]4(C)[C@@]3(F)[C@@H](O)C[C@@]12C	inactive	–
NC(=O)Nc1ccc(Cl)cc1	inactive	–
CC(C)CCCC(=O)O	inactive	–
Cc1cc(O)c2c(O)c3c(O)cccc3cc2c1	inactive	–

Structure (SMILES)	Potency	viability change, negative = cytotoxic
OCC1CC=CCC1 (stereo not given)	inactive	–
CCOCCn1c(C2CCN(CCc3ccc(C(C)(C)C(=O)O)cc3)CC2)nc2ccccc21	inactive	–
CN1C(=O)CC(C)(c2ccccc2)C1=O (stereo not given)	inactive	–
O=C(NCCCN1CCOCC1)c1ccc(Cl)cc1	inactive	–
NC(=O)N(O)[C@@H]1COc2cc(OCc3ccccc3)ccc21	inactive	–
O=C(O)c1cccnc1C(=O)O	inactive	–
O=C(c1ccc(O)cc1)c1ccc(Cl)cc1	inactive	–
CC(=O)[C@H]1CC[C@H]2[C@@H]3C=CC4=CC(=O)CC[C@@]4(C)[C@@H]3CC[C@]12C	inactive	–
C/C(=N/NC(=O)c1ccncc1)C(=O)O	inactive	–
Cc1occc1C(=O)Nc1ccc(C(=O)N2CCC(F)(F)/C(=C\C(=O)N3CCC(N4CCCCC4)CC3)c3ccccc32)cc1	inactive	–
O=[N+]([O-])c1cccc(S(=O)(=O)NCCNS(=O)(=O)c2cccc([N+](=O)[O-])c2)c1	inactive	–
Cc1cnc(C)c(C)n1	inactive	–
CCC1(C)CC(=O)NC1=O (stereo not given)	inactive	–
CC#N	inactive	–
CN1CCCN=C1/C=C/c1cccs1	inactive	–
CC1CN(c2cc3c(cc2F)c(=O)c(C(=O)O)cn3-c2ccc(F)cc2F)CCN1 (stereo not given)	–	-1.43% [at 8.39 µM]
O=C(CCCN1CCC(O)(c2ccc(Br)cc2)CC1)c1ccc(F)cc1	inactive	–
O=C(/C=C/c1ccccc1)OCCCc1ccccc1	inactive	–
CCC(C)(O)CCC=C(C)C (stereo not given)	inactive	–
[O]=[Bi]	–	0.628% [at 8.39 µM]
